Results from PubChem BioAssay AID1159580 (chemical genetic matrix, 2015).
The campaign covered roughly 5,500 compounds. About 2,000 (36%) were called active. Inconclusive results (about 18%) are left out. Rule as the data show it: active = normalized growth mostly below about 0.91 (no sharp cut-off); inconclusive = no clear call, values can overlap the other calls; inactive = mostly above about 0.92. Some of the results follow.

Experiment: chemical genetic growth profiling, strain panel (AID 1159580);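 also: tested at 20 µM; growth read once vehicle control cultures reached saturation at 30 °C; 1 = growth at the plate median or of vehicle wells; lower values mean less growth of the strain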
Details: growth OD

Measured: normalized growth

COC(=O)c1c(OC)cc2c(c1C)Oc1c(Cl)c(O)c(Cl)c(C)c1C(=O)O2
active: S. cerevisiae deletion strains, locus YKL190W, strain CNB1, stronger effect = lower value 0.911 | S. cerevisiae deletion strains, locus YMR263W, strain SAP30, stronger effect = lower value 0.882 | S. cerevisiae deletion strains, locus YNL307C, strain MCK1, stronger effect = lower value 0.838 | S. cerevisiae deletion strains, locus YPL241C, strain CIN2, stronger effect = lower value 0.913 | S. cerevisiae deletion strains, locus YPR163C, strain tif3, stronger effect = lower value 0.901
inactive: S. cerevisiae deletion strains, locus YJR075W, strain HOC1, stronger effect = lower value 0.893 | S. cerevisiae deletion strains, locus YKL009W, strain mrt4, stronger effect = lower value 0.975 | S. cerevisiae deletion strains, locus YKL068W, stronger effect = lower value 0.976 | S. cerevisiae deletion strains, locus YKL085W, strain MDH1 (second series), stronger effect = lower value 0.979 | S. cerevisiae deletion strains, locus YKL085W, strain MDH1, stronger effect = lower value 0.979 | S. cerevisiae deletion strains, locus YKL160W, strain elf1, stronger effect = lower value 0.993 | S. cerevisiae deletion strains, locus YKR001C, strain vps1, stronger effect = lower value 0.949 | S. cerevisiae deletion strains, locus YKR026C, strain gcn3, stronger effect = lower value 0.977 | S. cerevisiae deletion strains, locus YKR091W, strain srl3, stronger effect = lower value 0.986 | S. cerevisiae deletion strains, locus YLL001W, strain dnm1, stronger effect = lower value 0.979 | S. cerevisiae deletion strains, locus YLL026W, stronger effect = lower value 0.983 | S. cerevisiae deletion strains, locus YLL041C, strain sdh2, stronger effect = lower value 0.978 | S. cerevisiae deletion strains, locus YLR027C, strain aat2, stronger effect = lower value 0.991 | S. cerevisiae deletion strains, locus YLR039C, strain RIC1, stronger effect = lower value 0.796 | S. cerevisiae deletion strains, locus YLR058C, strain SHM2, stronger effect = lower value 0.919 | S. cerevisiae deletion strains, locus YLR102C, strain apc9, stronger effect = lower value 0.927 | S. cerevisiae deletion strains, locus YLR113W, strain HOG1, stronger effect = lower value 0.968 | S. cerevisiae deletion strains, locus YLR221C, strain rsa3, stronger effect = lower value 0.982 | S. cerevisiae deletion strains, locus YLR258W, strain gsy2, stronger effect = lower value 0.992 | S. cerevisiae deletion strains, locus YLR262C, strain YPT6 (second series), stronger effect = lower value 0.927 | S. cerevisiae deletion strains, locus YLR262C, strain YPT6, stronger effect = lower value 0.795 | S. cerevisiae deletion strains, locus YLR268W, strain sec22, stronger effect = lower value 0.905 | S. cerevisiae deletion strains, locus YLR320W, strain mms22, stronger effect = lower value 0.964 | S. cerevisiae deletion strains, locus YLR330W, strain CHS5, stronger effect = lower value 0.929 | S. cerevisiae deletion strains, locus YLR342W, strain FKS1 (second series), stronger effect = lower value 0.927 | S. cerevisiae deletion strains, locus YLR342W, strain FKS1, stronger effect = lower value 0.986 | S. cerevisiae deletion strains, locus YLR357W, strain rsc2, stronger effect = lower value 1.05 | S. cerevisiae deletion strains, locus YLR370C, strain arc18, stronger effect = lower value 0.984 | S. cerevisiae deletion strains, locus YLR371W, strain rom2, stronger effect = lower value 0.976 | S. cerevisiae deletion strains, locus YLR384C, strain iki3, stronger effect = lower value 0.994 | S. cerevisiae deletion strains, locus YLR418C, strain cdc73, stronger effect = lower value 0.863 | S. cerevisiae deletion strains, locus YML016C, strain PPZ1, stronger effect = lower value 0.936 | S. cerevisiae deletion strains, locus YML032C, strain rad52, stronger effect = lower value 0.96 | S. cerevisiae deletion strains, locus YML120C, strain ndi1, stronger effect = lower value 0.973 | S. cerevisiae deletion strains, locus YML124C, strain tub3, stronger effect = lower value 0.945 | S. cerevisiae deletion strains, locus YMR058W, strain fet3, stronger effect = lower value 0.982 | S. cerevisiae deletion strains, locus YMR078C, strain ctf18, stronger effect = lower value 0.935 | S. cerevisiae deletion strains, locus YMR125W, strain sto1, stronger effect = lower value 1.01 | S. cerevisiae deletion strains, locus YMR129W, stronger effect = lower value 1.01 | S. cerevisiae deletion strains, locus YMR205C, strain PFK2, stronger effect = lower value 0.989 | S. cerevisiae deletion strains, locus YMR223W, strain ubp8, stronger effect = lower value 0.947 | S. cerevisiae deletion strains, locus YMR231W, strain pep5, stronger effect = lower value 0.993 | S. cerevisiae deletion strains, locus YMR307W, strain GAS1, stronger effect = lower value 0.869 | S. cerevisiae deletion strains, locus YNL067W, strain RPL9B, stronger effect = lower value 0.895 | S. cerevisiae deletion strains, locus YNL071W, strain lat1, stronger effect = lower value 0.982 | S. cerevisiae deletion strains, locus YNL128W, strain TEP1, stronger effect = lower value 0.89 | S. cerevisiae deletion strains, locus YNL153C, strain GIM3, stronger effect = lower value 0.909 | S. cerevisiae deletion strains, locus YNL183C, strain NPR1, stronger effect = lower value 0.9 | S. cerevisiae deletion strains, locus YNL209W, strain ssb2, stronger effect = lower value 0.996 | S. cerevisiae deletion strains, locus YNL233W, strain BNI4, stronger effect = lower value 0.938 | S. cerevisiae deletion strains, locus YNL248C, strain rpa49, stronger effect = lower value 1.02 | S. cerevisiae deletion strains, locus YNL250W, strain rad50, stronger effect = lower value 0.986 | S. cerevisiae deletion strains, locus YNL271C, strain bni1, stronger effect = lower value 0.985 | S. cerevisiae deletion strains, locus YNL298W, strain CLA4, stronger effect = lower value 0.977 | S. cerevisiae deletion strains, locus YNL322C, strain KRE1 (second series), stronger effect = lower value 0.997 | S. cerevisiae deletion strains, locus YNL322C, strain KRE1, stronger effect = lower value 0.937 | S. cerevisiae deletion strains, locus YNR049C, strain mso1, stronger effect = lower value 0.994 | S. cerevisiae deletion strains, locus YNR052C, strain pop2, stronger effect = lower value 0.948 | S. cerevisiae deletion strains, locus YOL006C, strain TOP1, stronger effect = lower value 0.757 | S. cerevisiae deletion strains, locus YOL012C, strain htz1 0.865 | S. cerevisiae deletion strains, locus YOL147C, strain pex11, stronger effect = lower value 0.946 | S. cerevisiae deletion strains, locus YOR001W, strain rrp6, stronger effect = lower value 1.01 | S. cerevisiae deletion strains, locus YOR061W, strain CKA2, stronger effect = lower value 0.892 | S. cerevisiae deletion strains, locus YOR069W, strain VPS5, stronger effect = lower value 0.953 | S. cerevisiae deletion strains, locus YOR070C, strain gyp1, stronger effect = lower value 0.984 | S. cerevisiae deletion strains, locus YOR080W, strain dia2, stronger effect = lower value 0.992 | S. cerevisiae deletion strains, locus YOR083W, strain WHI5, stronger effect = lower value 0.997 | S. cerevisiae deletion strains, locus YOR106W, strain vam3, stronger effect = lower value 1.01 | S. cerevisiae deletion strains, locus YOR136W, strain idh2, stronger effect = lower value 0.943 | S. cerevisiae deletion strains, locus YOR144C, strain elg1, stronger effect = lower value 0.947 | S. cerevisiae deletion strains, locus YOR184W, strain ser1, stronger effect = lower value 0.918 | S. cerevisiae deletion strains, locus YOR231W, strain MKK1, stronger effect = lower value 0.927 | S. cerevisiae deletion strains, locus YOR265W, strain rbl2, stronger effect = lower value 0.989 | S. cerevisiae deletion strains, locus YOR270C, strain vph1, stronger effect = lower value 0.927 | S. cerevisiae deletion strains, locus YOR290C, strain snf2, stronger effect = lower value 0.995 | S. cerevisiae deletion strains, locus YOR316C, strain cot1, stronger effect = lower value 0.933 | S. cerevisiae deletion strains, locus YPL051W, strain arl3, stronger effect = lower value 0.98 | S. cerevisiae deletion strains, locus YPL055C, strain LGE1, stronger effect = lower value 0.864 | S. cerevisiae deletion strains, locus YPL078C, strain atp4, stronger effect = lower value 0.982 | S. cerevisiae deletion strains, locus YPL106C, strain sse1, stronger effect = lower value 1.03 | S. cerevisiae deletion strains, locus YPL240C, strain hsp82, stronger effect = lower value 0.979 | S. cerevisiae deletion strains, locus YPL256C, strain CLN2, stronger effect = lower value 0.938 | S. cerevisiae deletion strains, locus YPR119W, strain clb2, stronger effect = lower value 0.937 | S. cerevisiae deletion strains, locus YPR141C, strain kar3, stronger effect = lower value 0.968 | S. cerevisiae deletion strains, locus YPR167C, strain met16, stronger effect = lower value 0.927 | S. cerevisiae deletion strains, strain wtn01, stronger effect = lower value 0.936 | S. cerevisiae strains, strain wild type, stronger effect = lower value 0.915
